# Several values for one entry are separate records, joined by “and”; a condition that tells them apart may be missing. Equal values may be shown once. Screen size: about 390,000 compounds; about 150 (0.038%) were called active. About 3% were inconclusive and are not listed. The call rests on the fitted dose curve; in most records, active means well fitted inhibition curve with a large enough effect; inconclusive means small, poorly fitted or top-dose-only effect; inactive means no such curve, though single readings can be large or run the other way. This excerpt belongs to a sample that is enriched for actives. More than one record can exist for a structure, and the calls need not agree.
# Target: Regulator of G-protein signaling 4 (Homo sapiens) (UniProt P49798)
# Assay: Inhibitors of Regulator of G Protein Signaling (RGS) 4: qHTS; further: nearly all actives have a fitted effect of over 75% in size
# Conditions: Transcreener GDP fluorescence polarization, RGS4-accelerated GTP hydrolysis; series mostly up to 114 µM; activity change, negative = inhibition: at the top concentration
# How it was run: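 MLSMR compounds (23 nl, pin-transferred) preincubated 10 min at room temperature with a 500nM (2x) first reagent, then RGS4 at 900nM (2x) plus Transcreener GDP mix added; fluorescence polarization (620/688 nm) read before and after 90 min at 30 °C.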
# On the % scale 0 is the no-effect control and ±100 the full control effect; potency means the concentration at half of the fitted maximal effect.
# Chain of Regulator of G-protein signaling 4 (Homo sapiens) (P49798 whole entry, looked up): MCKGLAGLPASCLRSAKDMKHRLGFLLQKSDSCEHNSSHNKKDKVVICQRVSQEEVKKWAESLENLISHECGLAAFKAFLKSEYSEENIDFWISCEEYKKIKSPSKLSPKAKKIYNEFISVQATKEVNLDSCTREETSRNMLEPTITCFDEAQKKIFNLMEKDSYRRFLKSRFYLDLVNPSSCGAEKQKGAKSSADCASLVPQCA
SMILES,Potency,"activity change, negative = inhibition"
COc1cccc(N=C2SC(C(=O)Nc3cccc(Cl)c3)CC(=O)N2C)c1 (centres undefined),,13.4% (inactive)
COC(=O)CCc1ccccc1S(=O)(=O)N(CCC(=O)OC)Cc1ccccc1,,-18.2% (inactive)
NC(=O)CSc1nc2c(oc3ccccc32)c(=O)n1Cc1ccccc1,,-46.5% (inactive)
O=S(=O)(NCC(c1ccccc1)N1CCc2ccccc21)c1ccccc1 (centres undefined),,-21.4% (inactive)
Oc1ccc(Br)cc1C1C=C(c2ccc3c(c2)OCO3)NC(c2ccc(Cl)cc2)N1 (centres undefined),,-36% (inactive)
COc1ccc(Cn2c(=O)[nH]c3cc(C(=O)N4CCN(C(=O)c5ccco5)CC4)ccc3c2=O)cc1,,-26% (inactive)
O=C(Nc1ccc2c(c1)OCO2)c1cc(-c2cccc(Cl)c2)on1,,5% (inactive)
CCNS(=O)(=O)c1ccc(NC(=O)CSc2nc(-c3ccco3)cc(C(F)(F)F)n2)cc1,,1.04% (inactive)
COC(=O)c1ccc(C2C(C(=O)Nc3ccccc3)=C(C)Nc3nc4ccccc4n32)cc1 (centres undefined),,12.3% (inactive)
COc1ccc(Cl)cc1NC(=O)C(C)Sc1nc2c(c(=O)[nH]1)CCCC2 (centres undefined),,30.7% (inactive)
C#CCOc1ccc(C2CC(=O)Nc3c2c(C)nn3-c2nc(C)cc(C)n2)cc1 (centres undefined),,-13.7% (inactive)
COc1ccc(OC)c(NC(=O)C2CCCN(S(=O)(=O)c3ccc4c(c3)CCCC(=O)N4)C2)c1 (centres undefined),,-0.356% (inactive)
S=C(Nc1ccc(Cl)cc1Cl)N1CCCC1,,17.2% (inactive)
O=S(=O)(c1ccc2nc(NCc3ccccc3Cl)ccc2c1)N1CCCCC1,,0% (inactive)
C=Cc1ccc(Cn2c(C(=O)O)c(CNC3CCCC3)c3ccc(C)cc32)cc1,,8.65% (inactive)
CCc1cc2c(cc3c(=O)n(CC(=O)NCc4cccc(Cl)c4)nc(CC)n32)s1,,19.3% (inactive)
Cc1ccc(C)c(N2CCN(C(=O)Cn3nc(C)c4sc5ccccc5c4c3=O)CC2)c1,,-5.5% (inactive)
CCCCCCn1nnc2sc(-c3ccccc3)cc2c1=O,,-27.4% (inactive)
COCCNS(=O)(=O)c1cc(-c2nn3c(C)nnc3c3ccccc23)ccc1C,,-16.3% (inactive)
CCc1cc2c(cc3c(=O)n(CC(=O)N4CCN(c5cc(Cl)ccc5C)CC4)nc(CC)n32)s1,,10.4% (inactive)

SMILES,Potency,"activity change, negative = inhibition"
C=CCCN(C(Cc1ccccc1)C(=O)OC)S(=O)(=O)c1cc(Br)ccc1Br (centres undefined),,-0.629% (inactive)
CCOc1ccc(S(=O)(=O)c2cn(Cc3ccccc3)c3ccc(OCC)cc3c2=O)cc1,,1.09% (inactive)
COc1ccc(-c2c(C)c3ccc(O)c(CN4CCCC4)c3oc2=O)cc1OC,,-3.02% (inactive)
COc1ccc(OC)c(-n2nnc3c(sc4nc(C)c(Br)c(C)c43)c2=O)c1,,15.3% (inactive)
CCOc1ccc(NC(=O)CC2C(=O)N(c3cccc(OC)c3)C(=O)N2C2CCCCC2)cc1 (centres undefined),,33.4% (inactive)
CCOc1ccccc1CNC(=O)Nc1cn(CC(C)C)c(=O)c2ccccc12,,5.51% (inactive)
CC[C@@H]1Cc2cc(O)ccc2C2=C1c1ccc(O)cc1C[C@H]2CC,inactive and 23.8 µM (active),
O=S(=O)(c1ccc2nc(N3CCN(c4cccc(Cl)c4)CC3)ccc2c1)N1CCCCC1,,-18.5% (inactive)
CC1CCCCN1S(=O)(=O)c1ccc(F)c(C(=O)Nc2ccccc2C(F)(F)F)c1 (centres undefined),,4.05% (inactive)
COc1cccc(CNC(=O)c2ccc3c(c2)N(Cc2ccc(C(F)(F)F)cc2)C(=O)c2ccccc2S3)c1OC,,20.4% (inactive)
CCOc1ccccc1NC(=O)Cn1c(=O)n(-c2cccc(C)c2)c(=O)c2c1c1cc(OC)ccc1n2C,,6.5% (inactive)
CN1C(=O)c2[nH]nc(-c3ccc(F)cc3)c2C1c1ccccn1 (centres undefined),,0.713% (inactive)
CC(C)c1ccc2oc(-c3cc(NC(=O)c4cccs4)ccc3Cl)nc2c1,,-15% (inactive)
COc1ccc(-c2cccc(NS(=O)(=O)c3cc(C)c(OC)c(C)c3C)c2)nn1,,-39.8% (inactive)
O=C1C2C(c3ccccc3)CC=CC2C(c2ccoc2)N1Cc1ccccc1 (centres undefined),,-10.6% (inactive)
Cc1ccc(-n2ncc(C(=O)N(C)Cc3ccccc3)c2-n2cccc2)cc1,,12.5% (inactive)
CN(C)c1cc2c(Nc3ccc4c(cnn4Cc4ccccc4)c3)ncnc2cn1,,-0.133% [at 56.9 µM] (inactive)
CCOc1ccc(NC(=O)CSc2nnc3c(n2)[nH]c2ccc(S(=O)(=O)N4CCOCC4)cc23)cc1,,0.0899% (inactive)
COc1ccc(C2CC(O)(c3ccccc3)Oc3cc(C)cc(C)c32)cc1 (centres undefined),,-13.5% (inactive)
